Reference: PubChem BioAssay AID1159580 (chemical genetic matrix, 2015)
Out of some 5,500 compounds screened, about 2,000 (36%) were called active. Inconclusive results (about 18%) are left out. No stated cut-off is given here; in the data, active means normalized growth mostly below about 0.91 (no sharp cut-off); inconclusive means no clear call, values can overlap the other calls; inactive means mostly above about 0.92. The list shows a part of the results.

Assay: chemical genetic growth profiling, strain panel (AID 1159580);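 further: tested at 20 µM; growth read once vehicle control cultures reached saturation at 30 °C; 1 = growth at the plate median or of vehicle wells; lower values mean less growth of the strain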
Conditions: growth OD
[1] = S. cerevisiae deletion strains, locus YAL013W, strain DEP1, hits give low values
[2] = S. cerevisiae deletion strains, locus YDR150W, strain NUM1, hits give low values
[3] = S. cerevisiae deletion strains, locus YGR078C, strain PAC10, hits give low values
[4] = S. cerevisiae deletion strains, locus YGR229C, strain SMI1, hits give low values
[5] = S. cerevisiae deletion strains, locus YMR307W, strain GAS1, hits give low values
[6] = S. cerevisiae deletion strains, locus YNL153C, strain GIM3, hits give low values
[7] = S. cerevisiae deletion strains, locus YNL322C, strain KRE1, hits give low values
[8] = S. cerevisiae deletion strains, locus YPL055C, strain LGE1, hits give low values
[9] = S. cerevisiae deletion strains, locus YPL241C, strain CIN2, hits give low values
[10] = S. cerevisiae deletion strains, locus YDL101C, strain DUN1, hits give low values
[11] = S. cerevisiae deletion strains, locus YHR030C, strain SLT2, hits give low values
[12] = S. cerevisiae deletion strains, locus YBR229C, strain ROT2, hits give low values
[13] = S. cerevisiae deletion strains, locus YDL134C, strain PPH21, hits give low values
[14] = S. cerevisiae deletion strains, locus YEL061C, strain CIN8, hits give low values
[15] = S. cerevisiae deletion strains, locus YHR087W, strain rtc3, hits give low values
[16] = S. cerevisiae deletion strains, locus YJR043C, strain POL32, hits give low values
[17] = S. cerevisiae deletion strains, locus YJR075W, strain HOC1, hits give low values
[18] = S. cerevisiae deletion strains, locus YLR039C, strain RIC1, hits give low values
[19] = S. cerevisiae deletion strains, locus YLR058C, strain SHM2 (second series), hits give low values
[20] = S. cerevisiae deletion strains, locus YLR085C, strain ARP6, hits give low values
[21] = S. cerevisiae deletion strains, locus YLR262C, strain YPT6, hits give low values
[22] = S. cerevisiae deletion strains, locus YML094W, strain GIM5, hits give low values
[23] = S. cerevisiae deletion strains, locus YMR219W, strain ESC1, hits give low values
[24] = S. cerevisiae deletion strains, locus YMR263W, strain SAP30, hits give low values
[25] = S. cerevisiae deletion strains, locus YNL298W, strain CLA4 (second series), hits give low values
[26] = S. cerevisiae deletion strains, locus YNR030W, strain Alg12, hits give low values
[27] = S. cerevisiae deletion strains, locus YPR135W, strain CTF4, hits give low values

Measured: normalized growth

CCCC[N+]1(C)C2CC(OC(=O)[C@H](CO)c3ccccc3)CC1C1OC12 (stereo not given in full)
inactive: [1] 1 | S. cerevisiae deletion strains, locus YAL040C, strain CLN3, hits give low values 1.05 | S. cerevisiae deletion strains, locus YCL061C, strain MRC1 (second series), hits give low values 0.996 | [2] 1 | S. cerevisiae deletion strains, locus YDR363W, strain ESC2, hits give low values 0.999 | S. cerevisiae deletion strains, locus YER002W, strain NOP16, hits give low values 1.01 | [3] 0.989 | [4] 1.02 | [5] 0.976 | [6] 0.987 | S. cerevisiae deletion strains, locus YNL175C, strain NOP13, hits give low values 1.02 | S. cerevisiae deletion strains, locus YNL197C, strain WHI3, hits give low values 0.989 | S. cerevisiae deletion strains, locus YNL224C, strain SQS1, hits give low values 0.99 | [7] 0.998 | S. cerevisiae deletion strains, locus YOR083W, strain WHI5 (second series), hits give low values 0.99 | [8] 0.987 | [9] 1

O=C(Nc1c(Br)c(C2CC2)nn1-c1ccccc1)C(Cl)(Cl)Cl
active: S. cerevisiae deletion strains, locus YKL048C, strain ELM1, hits give low values 0.802 | S. cerevisiae deletion strains, locus YLR113W, strain HOG1, hits give low values 0.858
inactive: S. cerevisiae deletion strains, locus YAR019C, strain CDC15, hits give low values 0.92 | S. cerevisiae deletion strains, locus YBL105C, strain PKC1, hits give low values 0.913 | S. cerevisiae deletion strains, locus YBR135W, strain CKS1, hits give low values 0.914 | S. cerevisiae deletion strains, locus YBR136W, strain MEC1, hits give low values 0.923 | S. cerevisiae deletion strains, locus YBR160W, strain CDC28, hits give low values 0.92 | S. cerevisiae deletion strains, locus YDL017W, strain CDC7, hits give low values 0.929 | S. cerevisiae deletion strains, locus YDL028C, strain MPS1, hits give low values 0.93 | [10] 0.927 | S. cerevisiae deletion strains, locus YDL108W, strain KIN28, hits give low values 0.925 | S. cerevisiae deletion strains, locus YDL132W, strain cdc53, hits give low values 0.917 | S. cerevisiae deletion strains, locus YDL214C, strain PRR2, hits give low values 0.897 | S. cerevisiae deletion strains, locus YDR052C, strain DBF4, hits give low values 0.918 | S. cerevisiae deletion strains, locus YDR054C, strain cdc34, hits give low values 0.921 | S. cerevisiae deletion strains, locus YDR226W, strain ADK1, hits give low values 0.909 | S. cerevisiae deletion strains, locus YDR477W, strain SNF1, hits give low values 0.826 | S. cerevisiae deletion strains, locus YER123W, strain YCK3, hits give low values 0.769 | S. cerevisiae deletion strains, locus YER133W, strain GLC7, hits give low values 0.802 | S. cerevisiae deletion strains, locus YFL009W, strain cdc4, hits give low values 0.92 | S. cerevisiae deletion strains, locus YFL029C, strain CAK1, hits give low values 0.92 | S. cerevisiae deletion strains, locus YFR003C, strain YPI1, hits give low values 0.922 | S. cerevisiae deletion strains, locus YFR019W, strain FAB1, hits give low values 0.932 | S. cerevisiae deletion strains, locus YFR028C, strain CDC14, hits give low values 0.908 | S. cerevisiae deletion strains, locus YGR040W, strain KSS1, hits give low values 0.784 | S. cerevisiae deletion strains, locus YGR052W, strain FMP48, hits give low values 0.856 | S. cerevisiae deletion strains, locus YGR092W, strain DBF2, hits give low values 0.693 | [11] 0.896 | S. cerevisiae deletion strains, locus YHR079C, strain IRE1, hits give low values 0.919 | S. cerevisiae deletion strains, locus YHR082C, strain KSP1, hits give low values 0.919 | S. cerevisiae deletion strains, locus YHR205W, strain SCH9, hits give low values 0.821 | S. cerevisiae deletion strains, locus YIL147C, strain SLN1, hits give low values 0.932 | S. cerevisiae deletion strains, locus YJL095W, strain BCK1, hits give low values 0.824 | S. cerevisiae deletion strains, locus YJL128C, strain PBS2, hits give low values 0.908 | S. cerevisiae deletion strains, locus YJL157C, strain FAR1, hits give low values 0.904 | S. cerevisiae deletion strains, locus YJR016C, strain ILV3, hits give low values 0.929 | S. cerevisiae deletion strains, locus YJR066W, strain TOR1 (second series), hits give low values 0.832 | S. cerevisiae deletion strains, locus YJR066W, strain TOR1, hits give low values 0.86 | S. cerevisiae deletion strains, locus YKL067W, strain YNK1, hits give low values 0.897 | S. cerevisiae deletion strains, locus YKL101W, strain HSL1, hits give low values 0.882 | S. cerevisiae deletion strains, locus YKL193C, strain SDS22, hits give low values 0.921 | S. cerevisiae deletion strains, locus YKL203C, strain TOR2, hits give low values 0.879 | S. cerevisiae deletion strains, locus YLR133W, strain CKI1, hits give low values 0.871 | S. cerevisiae deletion strains, locus YLR403W, strain SFP1, hits give low values 0.714 | S. cerevisiae deletion strains, locus YML070W, strain DAK1, hits give low values 0.901 | S. cerevisiae deletion strains, locus YMR001C, strain CDC5, hits give low values 0.922 | S. cerevisiae deletion strains, locus YMR205C, strain PFK2 (second series), hits give low values 0.883 | S. cerevisiae deletion strains, locus YMR277W, strain FCP1, hits give low values 0.915 | S. cerevisiae deletion strains, locus YNL006W, strain LST8, hits give low values 0.921 | S. cerevisiae deletion strains, locus YNL020C, strain ARK1, hits give low values 0.878 | S. cerevisiae deletion strains, locus YNL161W, strain CBK1, hits give low values 0.925 | S. cerevisiae deletion strains, locus YNL183C, strain NPR1, hits give low values 0.864 | S. cerevisiae deletion strains, locus YNL207W, strain RIO2, hits give low values 0.928 | S. cerevisiae deletion strains, locus YNL222W, strain SSU72, hits give low values 0.928 | S. cerevisiae deletion strains, locus YNL307C, strain MCK1 (second series), hits give low values 0.812 | S. cerevisiae deletion strains, locus YOL078W, strain AVO1, hits give low values 0.912 | S. cerevisiae deletion strains, locus YOL136C, strain PFK27, hits give low values 0.895 | S. cerevisiae deletion strains, locus YOR061W, strain CKA2, hits give low values 0.872 | S. cerevisiae deletion strains, locus YOR119C, strain RIO1, hits give low values 0.822 | S. cerevisiae deletion strains, locus YOR231W, strain MKK1, hits give low values 0.898 | S. cerevisiae deletion strains, locus YOR329C, strain SCD5, hits give low values 0.925 | S. cerevisiae deletion strains, locus YPL031C, strain PHO85, hits give low values 0.814 | S. cerevisiae deletion strains, locus YPL153C, strain RAD53, hits give low values 0.82 | S. cerevisiae deletion strains, locus YPL204W, strain HRR25, hits give low values 0.735 | S. cerevisiae deletion strains, locus YPL209C, strain IPL1, hits give low values 0.922 | S. cerevisiae deletion strains, locus YPL256C, strain CLN2, hits give low values 0.961 | S. cerevisiae deletion strains, locus YPR025C, strain CCL1, hits give low values 0.923 | S. cerevisiae deletion strains, locus YPR106W, strain ISR1, hits give low values 0.935 | S. cerevisiae deletion strains, locus YPR111W, strain DBF20, hits give low values 0.925 | S. cerevisiae deletion strains, strain NNK1, hits give low values 0.944 | S. cerevisiae deletion strains, strain TSCII, hits give low values 0.92

Cc1cc(NC(=O)C(Cl)(Cl)Cl)n(-c2ccccc2)n1
active: [18] 0.678 | [21] 0.728
inactive: [1] 0.984 | [12] 0.987 | [10] 0.995 | [13] 0.936 | [2] 0.898 | [14] 0.994 | [3] 0.984 | [11] 0.888 | [15] 0.97 | S. cerevisiae deletion strains, locus YJL187C, strain SWE1, hits give low values 0.979 | [16] 0.987 | [17] 1 | [19] 0.985 | [20] 0.948 | [22] 1.02 | [23] 0.991 | [24] 0.982 | [5] 1.02 | S. cerevisiae deletion strains, locus YNL128W, strain TEP1, hits give low values 0.975 | [6] 1 | [25] 0.978 | [7] 0.97 | [26] 0.974 | S. cerevisiae deletion strains, locus YOL006C, strain TOP1, hits give low values 0.864 | [8] 1.04 | [9] 1 | [27] 0.838 | S. cerevisiae strains, strain wild type, hits give low values 0.96

CC(=O)Nc1cccc(-n2nnc(SCc3ccccc3)n2)c1
inactive: [1] 1.02 | [12] 1.01 | S. cerevisiae deletion strains, locus YCL061C, strain MRC1, hits give low values 1.03 | [10] 0.995 | [13] 0.988 | [2] 1.03 | [14] 1 | [3] 1.02 | [4] 0.986 | [11] 1.06 | [15] 0.988 | [16] 1.02 | [17] 1.03 | [18] 0.976 | [19] 0.997 | [20] 0.949 | [21] 1.1 | [22] 0.982 | [23] 0.993 | [24] 1.01 | [6] 1.02 | [25] 1.01 | [7] 1.01 | [26] 1.01 | [8] 0.968 | [9] 0.958 | [27] 1.08
